Screening results (PubChem BioAssay)
An excerpt weighted towards active compounds, which were near 14% of everything screened.
Sm TGR block – qHTS Assay for the Inhibitors of Schistosoma Mansoni Peroxiredoxins; Schistosoma mansoni thioredoxin glutathione reductase (TGR), Q962Y6; purified TGR, DTNB reduction, TNB absorbance 405 nm; Potency, µM (titrated, usually from 114 µM), without a hit: at the highest dose activity change, negative = inhibition, hits mostly inhibitors; 3% of 360,000 active; AID 485364, 2010; note: potency is the fitted concentration of half-maximal effect; nearly all actives have a fitted effect of over 60% in size
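First, TGR (20 nM dispensed) and NADPH were mixed with compound. Second, a 15 min room-temperature incubation followed. Third, further NADPH and then DTNB were added to start the reaction. Finally, TNB absorbance was monitored kinetically.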
Pf growth 48h – Primary qHTS for delayed death inhibitors of the malarial parasite plastid, 48 hour incubation | 5.9% of 310,000 active | Potency, µM (series often up to 28.7 µM), inactives show at the highest dose activity change, negative = inhibition, usual class: inhibitors | AID 504832, 2011 | P. falciparum luciferase growth in erythrocytes, 48 h; note: potency is the fitted concentration of half-maximal effect
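Here the parasites carry a stable luciferase gene and grow inside erythrocytes in Albumax-based RPMI medium with compound for one erythrocytic cycle. Activity is scored as loss of luminescent signal.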
FBPA Giardia inh – qHTS Assay for Inhibitors of Fructose-1,6-bisphosphate Aldolase from Giardia Lamblia. purified Giardia FBPA. 0.71% of 290,000 active. Potency, µM (top dose mostly 59.6 µM), without a hit: at the highest dose activity, negative = inhibition, usual class: inhibitors. A8B2U2; note: potency is the fitted concentration of half-maximal effect; nearly all actives have a fitted effect of over 55% in size
Target sequence (A8B2U2 whole entry, looked up): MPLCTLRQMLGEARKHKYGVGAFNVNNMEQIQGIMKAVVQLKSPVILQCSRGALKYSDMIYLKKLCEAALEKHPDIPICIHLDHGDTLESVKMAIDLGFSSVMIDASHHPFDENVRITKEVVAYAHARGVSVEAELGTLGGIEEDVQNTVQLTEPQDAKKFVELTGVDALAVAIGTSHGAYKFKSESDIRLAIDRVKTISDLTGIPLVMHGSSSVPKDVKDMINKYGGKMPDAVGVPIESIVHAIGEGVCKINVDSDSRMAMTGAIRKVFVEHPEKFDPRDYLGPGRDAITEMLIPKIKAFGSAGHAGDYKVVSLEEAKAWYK
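Giardia FBPA (40 nM reagent) was preincubated 10 min at RT with compound (up to 57.5 uM final), then substrate plus GAPDH/TPI/NAD/arsenate coupling system with diaphorase/resazurin was added; resorufin fluorescence (525/598 nm) was read after 20 min.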
Pf growth 96h – Primary qHTS for delayed death inhibitors of the malarial parasite plastid, 96 hour incubation. 6.9% of 320,000 active. Potency, µM (series often up to 28.7 µM), without a hit: at the top dose activity change, negative = inhibition, usual class: inhibitors. P. falciparum luciferase reporter growth, 96 h; note: potency is the fitted concentration of half-maximal effect
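Luminescence readout: decreased luciferase signal marks inhibited growth of reporter-expressing P. falciparum in infected red cells (2% hematocrit, 0.05% parasitemia final), exposed to compound two generations (96 h, 37 C, 5% CO2).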
HCMV antiviral – qHTS Assay for inhibitors of the human cytomegalovirus (HCMV); HFF cells, HCMV-luciferase reporter, 72 h; stronger effect = lower value; activity change, negative = inhibition, % at 57.5 µM; 4.5% of 410,000 active; in the data active = activity change below about -60%; inconclusive = no clear call, values can overlap the other calls; inactive = above about -39%
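HFF cells seeded 16 h at 37C, treated with compounds, infected with luciferase-reporter HCMV at MOI 1 PFU/cell; luciferase read at 72 h post infection, normalized to buffer-only and Salinomycin controls.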
The depositor's hits bear a star; ? = inconclusive; . = no result shown; [ ] = dose if it differs, or a comment. Unless noted, calls come from the whole dose curve; as a rule, active = well fitted curve in the direction sought with a large enough effect; inconclusive = small, poorly fitted or top-dose-only effect, or another doubt; inactive = no such curve, though single readings can be large; an effect the other way counts as inactive or inconclusive. % is set by controls: 0 for no effect and ±100 for the full control effect.

SMILES	Sm TGR block	Pf growth 48h	FBPA Giardia inh	Pf growth 96h	HCMV antiviral
CNc1ccc2ncc(-c3cccc(C(=O)N(C)C)c3)n2n1	.	.	.	.	-75.2*
Cc1cc2nc(CCN(Cc3cccnc3)C(=S)Nc3ccc(F)cc3)[nH]c2cc1C	-0.9%	?	-0.2%	?	-29.7
CCCc1cc(=O)oc2c(C)c(OCC(=O)NC3CCN(Cc4ccccc4)CC3)ccc12	5.8%	?	.	13.1µM*	-32.1
COCOCCn1cc(CN2CCS(=O)(=O)N(Cc3ccc(-c4ccncc4)cc3)C(CC(C)C)C2=O)nn1 (centres undefined)	.	.	.	.	9.3
COCCCNC(=O)c1ccc(Cn2c(=O)c3ccccc3n(Cc3cc(C)ccc3C)c2=O)cc1	-8.6%	13.1µM*	4.0%	.	18.7
CCCN1CCN(CCNC(=O)Nc2ccccc2Cl)CC1	17.5%	22.7%	-4.0%	?	18.2
CCCNC(=O)C1(C)CCCN(Cc2ccc(C(F)(F)F)cc2)C1 (centres undefined)	.	.	.	.	15.1
CCC[C@@H]1C[C@@]1(CCC)C(NC(=O)c1ccco1)c1ccc(Cl)cc1 (some centres undefined)	.	.	0.8%	.	.
CC(C)c1ccc(CN2C(=O)C(n3ccc4ccccc43)c3cc(Cl)ccc32)cc1 (centres undefined)	.	.	.	.	-75.9*
CCOC(=O)N1CCC(NC(=O)c2cc3cc4cc(OC)ccc4nc3o2)CC1	9.0%	2.94µM*	-0.3%	7.38µM*	-26.1
Cc1cccc(NC(=O)c2cc(S(=O)(=O)N3CCc4ccccc43)cn2C)c1C	-15.9%	?	-14.0%	2.7%	-4.7
S=c1[nH]nc(-c2cc(-c3ccccc3)n[nH]2)n1/N=C/C(Br)=C/c1ccccc1	?	5.22µM*	0.6%	9.28µM*	-100.1*
CCOc1ccc(CNC(=O)c2ccc(Sc3ccc(C)cc3)c(N)c2)cc1OC	-1.1%	.	.	.	-62.1*
O=C(CSc1nnc(-c2ccco2)o1)N1CCCCC1	-0.1%	169.4%	.	14.0%	46.7
CC1(C)CC(=O)C2=C(C1)c1c(ccc3ccccc13)NC2c1ccc(OCC(=O)O)cc1 (centres undefined)	-22.3%	10.4µM*	13.4%	-29.4%	10.9
COc1cc(C2C(C#N)=C(SC)NC3=C2C(=O)CCC3)ccc1O (centres undefined)	-19.2%	-16.4%	2.9%	-29.8%	-37.5
CC1Nc2ncnc(N3CCc4ccccc4C3)c2N(Cc2ccc(Cl)cc2)C1=O (centres undefined)	-35.6%	13.1µM*	.	5.22µM*	.
CC1=CC(=C(C#N)C#N)c2ccccc2N1C	-6.9%	11.7µM*	-4.9%	12.6%	14.0
Cc1cc(=O)[nH]c(N/N=C/c2c(F)c(F)c(F)c(F)c2F)n1	11.6%	.	-26.4%	2.6%	44.7
O=C(CCS(=O)(=O)c1ccc(Br)cc1)Nc1ccccn1	3.16µM*	12.3%	-2.1%	-6.2%	?
CN1C(=O)N(C)C(=O)C2(Cc3cc(N)ccc3N3CCN(c4ccccc4F)CC32)C1=O (centres undefined)	?	.	-6.1%	.	-0.7
O=C(O)COc1ccccc1C(Nc1ccccn1)c1cc(Cl)c2cccnc2c1O (centres undefined)	0.398µM*	3.1%	?	-5.2%	-26.4
O=C(Nc1nnc([C@H]2C[C@H](O)[C@@H](CO)O2)s1)c1ccccc1F	.	.	.	.	5.2
CCc1ccccc1N1C(=O)N(Cc2ccccc2C)c2ccccc2S1(=O)=O	17.2%	.	.	.	-105.3*
COC(=O)C1=C(Nc2ccc(C)cc2)C=C(C)C(C(=O)OC)C1c1cccc(OC)c1 (centres undefined)	-4.7%	2.62µM*	-6.1%	1.65µM*	-28.5
SMILES	Sm TGR block	Pf growth 48h	FBPA Giardia inh	Pf growth 96h	HCMV antiviral
Cn1c(N)c(C(=O)COC(=O)C2(c3ccc(F)cc3)CCCC2)c(=O)n(C)c1=O	-13.7%	4.15µM*	-18.6%	2.33µM*	-23.2
Cc1cccc2sc(N(CCCN(C)C)C(=O)CCc3ccccc3)nc12	-9.7%	?	-1.8%	1.85µM*	-71.6*
Cc1ccc(C)c(Oc2ncnc(N)c2[N+](=O)[O-])c1	-14.9%	-5.6%	14.7%	27.5%	?
COc1cccc(-c2nc(N(C)Cc3ccco3)c3ccccc3n2)c1	.	.	-19.3%	.	.
N#Cc1ccc(N2C(=O)[C@@H]3C(C(=O)c4cnccn4)=NN[C@@H]3C2=O)cc1	8.91µM*	2.9%	?	29.8%	10.6
NC(=O)C1CC(=O)N(c2ccc(OCc3ccc(Cl)c(Cl)c3)cc2)C1 (centres undefined)	.	.	.	.	9.9
COc1ccc(NC(=O)CN(C)CC(=O)N(C)C2(C#N)CCC(C)CC2)cc1 (centres undefined)	1.8%	2.3%	.	4.9%	-32.5
CCCCn1cnc2c(SCc3ccccc3F)nc(N)nc21	.	.	.	.	61.7
NC1=NC2(CCCCC2)N=C(Nc2ccc(Br)cc2)N1	-2.4%	1.04µM*	5.1%	?	-14.7
NC(=O)[C@@H]1CCCN1	.	.	-1.6%	.	.
O=C1c2cccc(O)c2C(=O)c2c(O)cc(CO)cc21	.	.	-8.7%	.	.
C[C@H](CO)N1C[C@H](C)[C@@H](CN(C)S(=O)(=O)c2cn(C)cn2)Oc2cc(Br)ccc2S1(=O)=O	.	.	.	.	2.7
O=C1NC(=O)N(c2ccc3c(c2)OCO3)C(=O)/C1=C/c1ccc(N2CCCC2)o1	?	?	-0.2%	1.1%	-36.7
COc1ccc(OC)c(CNC(=O)c2cc3cc4ccc(OC)cc4nc3o2)c1	5.5%	.	.	.	10.1
CC(=O)N1c2ccc(Cl)cc2C2OCCC2C1c1ccco1 (centres undefined)	-14.0%	?	-1.3%	?	-66.1*
CCCC(=O)NC(c1ccc2c(c1)OCO2)c1cc(Cl)c2cccnc2c1O (centres undefined)	-8.6%	?	?	-2.2%	.
O=C(c1cc2c(=O)n3ccccc3nc2s1)N1CCN(Cc2ccccc2)CC1	-1.8%	-2.0%	3.8%	-20.3%	-22.5
CN1CCN(c2nccc3[nH]c(-c4cccc(F)c4)nc23)CC1	.	.	.	.	-1.7
O=C(CN1C(=O)c2cccnc2Oc2ccc(Cl)cc21)Nc1ccccc1F	-17.3%	?	0.4%	6.6%	70.4
